# Results taken from publication PMC5540273 (PLoS ONE, 2017).
# Tests used:
# ERK5 = test system: T1, ERK5
# T1 construct: gene MAPK7
# FAK = test system: T2, FAK
# T2 construct: gene PTK2
# 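Also: kd values determined as follow-up on hits from a single-replicate KINOMEscan panel screen.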
compound,measurement,setting,value
Cc1ccc(Oc2ccc(Nc3ncnc4cc[nH]c34)cc2C)cn1,Kd,ERBB2,6.5 nM
same,Kd,FLT1,> 10000 nM
O=C(Nc1n[nH]c2nc(-c3ccccc3)c(Br)cc12)C1CC1 [SB-708998],Kd,ERK5,> 10000 nM
O=C(NCc1cccs1)c1cc(C(=O)c2c(Cl)cccc2Cl)c[nH]1 [GW823670],Kd,FAK,> 10000 nM
CCc1nc(-c2cccc(C)c2)c(-c2ccncc2)s1,Kd,FAK,> 10000 nM
COc1cc(OC)cc(-c2cc3cnc(N)nc3nc2NC(=O)NC(C)(C)C)c1,Kd,FGFR1,66 nM
same,Kd,FGFR2,310 nM
same,Kd,FGFR3,110 nM
FC(F)(F)c1ccc(-c2ncn(CCCN3CCOCC3)c2-c2ccncc2)cc1 [SB-217780],Kd,FGFR1,> 10000 nM
Nc1ncnc2c1ncn2-c1cccc(F)c1 [SKF-97560],Kd,FGFR4,> 10000 nM
COc1ccc(Nc2nccc(N3CCC(NS(=O)(=O)c4ccc(NC(C)=O)cc4)C3)n2)cc1 (centres unmarked) [GSK1379729],Kd,FGFR4,> 10000 nM
COc1cc2nccc(Nc3ccc(OCc4ccc(NC(C)=O)cc4)cc3)c2cc1OC.Cl [GW440135],Kd,FLT1,680 nM
Cl.NS(=O)(=O)c1cccc(Nc2cc(-c3ccc(F)cc3)n[nH]2)c1 [GW824645],Kd,FLT3,7.5 nM
COc1ccc(-n2cnc3c(N)ncnc32)cc1 [SKF-97236],Kd,FLT3,120 nM
